From PubChem BioAssay (NCATS)
Results filed as inconclusive are left out. The call rests on the fitted dose curve; in most records, active means well fitted curve in either direction with a large enough effect (not every such curve was filed as active); inconclusive means small, poorly fitted or top-dose-only effect, or another doubt; inactive means flat fitted curve, though single readings scatter.

Test: AP1 Signaling Pathway (AID 357);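 further: ME-180 reporter cells stimulated with EGF at its EC50 level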
Settings: ME-180 (cervical carcinoma) AP-1-bla reporter, EGF-induced, beta-lactamase ratio, 5 h; at 17.2 µM (top of the series) unless noted
Method in brief: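 Titration-series screen for positive or negative modulators of EC50 EGF-induced signaling in ME-180 cells carrying an AP-1-driven beta-lactamase reporter. After 5 hours at 37 degrees Celsius, CCF4 460nm/530nm emission ratio gave %Activity; AC50 values derived.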
On the % scale 0 is the no-effect control and ±100 the full control effect.

Activity change, negative = inhibition, inactive:
CCOC(=O)CSc1nc(N2CCOCC2)c2c(c1C#N)CC(C)(C)N(C)C2 -8.24%
CC1CN(c2oc(-c3cccs3)nc2C#N)CC(C)O1 (stereo unspecified) 3.54%
Cc1ccc(-c2ccccc2NC(=O)C2C3C=CC(C3)C2C(=O)O)o1 (stereo unspecified) -3.25%
Nc1ccc2oc(-c3ccccc3Cl)nc2c1 -0.869%
CCN=C1SC(C(=O)Nc2ccc(Cl)c(Cl)c2)CC(=O)N1CC (stereo unspecified) -19.4%
CCCCCSc1nc(O)cc(=O)[nH]1 -9.05%
COC(=O)c1ccc(C2/C(=C(\O)c3cccc(OC)c3)C(=O)C(=O)N2CCCN(C)C)cc1 (stereo unspecified) 2.5%
CCOC(=O)CNS(=O)(=O)c1cc(-c2nn(C)c(=O)c3ccccc23)ccc1C 7.12%
CCOC(=O)CSc1nc(-c2ccc3c(c2)OCO3)ccc1C#N 7.89%
COC(=O)C(C)Sc1nc2c(c(=O)n(C)c(=O)n2C)n1CCC(C)C (stereo unspecified) -4.73%
COC(=O)CC1SC(=O)NC1=O (stereo unspecified) 6.96%
COCCNC(=O)C(C#N)c1nc2ccccc2nc1N1CCN(Cc2ccc3c(c2)OCO3)CC1 (stereo unspecified) -20.2%
CCN(CC)CCN1C(=O)C(=O)/C(=C(/O)c2c(C)[nH]c(C(=O)OC)c2C)C1c1cccc(OC)c1 (stereo unspecified) 1.88%
c1ccc(-c2nc(NCC3CCCO3)c3ccccc3n2)nc1 (stereo unspecified) -1.55%
COc1ccccc1C(=O)Nc1cc(Cl)ccc1O -12.2%
COc1ccc2c(c1)nc(N)n2Cc1ccccc1 -1.6%
